A selection: hits, their analogues and other compounds. The true share with any hit is near 3.9%.
BRCA1 expr up: activators of BRCA1 expression. MCF7-BRCA1-FFLuc reporter, luminescence, 48 h; response scale: scaled: vehicle 0%, 10 µM genistein 100%. Potency, µM (titrated, usually from 46.1 µM), hits mostly activators. actives 1.1% (n = 380,000). AID 624202; note: nearly all actives have a fitted effect of over 80% in size
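Using MCF7 cells harboring a BRCA1 firefly luciferase reporter, plated 2 h before compound pinning, the screen measured luminescence after 48 h incubation. Responses were normalized to DMSO and 10 microM genistein, then fitted for concentration-effect.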
VDR inhibitor: inhibitors of human vitamin D receptor. P11473. VDR-SRC2-3 peptide fluorescence polarization, 2 h. Potency, µM, actives largely listed as inhibitors. actives 0.93% (n = 400,000). AID 504847
Target sequence (P11473 whole entry, looked up): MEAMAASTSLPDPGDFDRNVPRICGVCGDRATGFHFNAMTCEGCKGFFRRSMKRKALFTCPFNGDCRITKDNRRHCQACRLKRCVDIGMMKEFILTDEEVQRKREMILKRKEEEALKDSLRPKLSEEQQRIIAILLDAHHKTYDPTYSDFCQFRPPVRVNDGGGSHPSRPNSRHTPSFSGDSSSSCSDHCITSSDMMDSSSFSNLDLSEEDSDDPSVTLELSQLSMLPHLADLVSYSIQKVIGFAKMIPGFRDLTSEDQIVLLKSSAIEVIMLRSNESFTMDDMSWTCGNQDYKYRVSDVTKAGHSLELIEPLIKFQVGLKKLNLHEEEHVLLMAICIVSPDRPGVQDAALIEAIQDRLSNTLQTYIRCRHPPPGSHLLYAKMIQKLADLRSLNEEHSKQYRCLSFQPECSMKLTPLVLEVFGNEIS
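Compounds are added to VDR with labelled SRC2-3 coactivator peptide and held 2 h at room temperature. Inhibition of the VDR–peptide interaction is then read as a change in fluorescence polarization.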
Tb PFK block: blocks T. brucei phosphofructokinase; O15648; T. brucei PFK, ADP-Glo luminescence; Potency, µM (top dose mostly 57.5 µM), usual class: inhibitors; actives 0.17% (n = 330,000); AID 485367; note: nearly all actives have a fitted effect of over 60% in size
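Activity is normalized to no-enzyme wells (full inhibition) and 1.25 nM enzyme wells (no inhibition). Reaction: 0.5 mM F6P, 0.1 mM ATP, 45 min RT, ADP-Glo luminescence; concentration-response curves fitted and classed by quality.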
PLK1 PBD inh: blocks phosphopeptide binding to human PLK1 polo-box domain; P53350; Plk1 PBD binding of FITC phosphopeptide, fluorescence polarization; Potency, µM, usual class: inhibitors; actives 2.8% (n = 360,000); AID 720504; note: series mostly up to about 57 µM; nearly all actives have a fitted effect of over 65% in size
TbPYK inh: confirmation of Trypanosoma brucei pyruvate kinase inhibitors | recombinant TbPYK, Kinase-Glo ATP luminescence | Potency, µM (top dose mostly 76.9 µM), most hits filed as inhibitors | actives 67% (n = 890) | shares compounds with PLK1 PBD inh; note: nearly all actives have a fitted effect of over 70% in size
TbPYK ADP-Glo: inhibits T. brucei pyruvate kinase in orthogonal ADP-Glo assay; shares compounds with PLK1 PBD inh; recombinant TbPYK, ADP-Glo luminescence, 60 min; actives 62% (n = 890); Potency, µM (top dose mostly 76.9 µM), most hits filed as inhibitors; note: nearly all actives have a fitted effect of over 75% in size
Large screens that a line does not name were inactive (follow-up assays come after a bar, where shown). Calls come from the whole dose curve; as a rule, active = well fitted curve in the direction sought with a large enough effect; inconclusive = small, poorly fitted or top-dose-only effect, or another doubt; inactive = no such curve, though single readings can be large; an effect the other way counts as inactive or inconclusive.

COC(=O)c1c(-c2ccc(C)cc2)csc1NC(=O)c1c(-c2ccccc2)noc1C	none (no result: BRCA1 expr up, VDR inhibitor, PLK1 PBD inh)
COC(=O)CCn1nnc(-c2ccc(C)cc2)n1	none
COc1ccc(/C=C2/C(=O)ON=C2C)cc1Br	VDR inhibitor inconclusive, PLK1 PBD inh 1.89µM | TbPYK inh inconclusive | TbPYK ADP-Glo inconclusive
CC(=O)SC(C[N+](=O)[O-])c1cn(C(C)=O)c2ccccc12 (centres undefined)	VDR inhibitor 44.7µM, Tb PFK block inconclusive, PLK1 PBD inh 4.23µM | TbPYK inh inconclusive | TbPYK ADP-Glo inconclusive
COc1ccc(-n2nnnc2Sc2ccc(S(=O)(=O)N3CCOCC3)cn2)cc1	VDR inhibitor inconclusive, PLK1 PBD inh 9.5µM | TbPYK inh 14µM | TbPYK ADP-Glo 18µM
O=C(CCc1ccc(S(=O)(=O)N2CCOCC2)cc1)N/N=C/c1ccc(F)cc1F	none
C(=C\c1ccnc2ccccc12)/c1ccccc1	none (no result: VDR inhibitor, Tb PFK block, PLK1 PBD inh)
CCOc1cc2c(c3c1C(c1ccccc1)N(S(=O)(=O)c1ccc(C)cc1)C3)C(=O)C=CC2=O (centres undefined)	PLK1 PBD inh inconclusive (no result: VDR inhibitor, Tb PFK block) | TbPYK inh 1.58µM | TbPYK ADP-Glo 2.82µM
CC(C)Sc1nc(N2CCOCC2)c2c(c1C#N)CC(C)(C)N(C)C2	VDR inhibitor inconclusive, PLK1 PBD inh 2.7µM | TbPYK inh inactive | TbPYK ADP-Glo inactive
COCCSc1nnc(NC(=O)CSc2ccccc2)s1	none
COc1ccc(N=C(NN)c2ccc3ccccc3n2)cc1	Tb PFK block inconclusive, PLK1 PBD inh 12µM | TbPYK inh 13µM | TbPYK ADP-Glo inconclusive
COc1ccc(O)c(/C=c2/sc3nc4cc(C)c(C)cc4n3c2=O)c1	VDR inhibitor inconclusive, PLK1 PBD inh 11µM | TbPYK inh 10µM | TbPYK ADP-Glo 11µM
Cc1noc(NS(=O)(=O)c2ccc(NC(=O)CSc3nc4c(cc3C#N)CCC4)cc2)c1C	PLK1 PBD inh inconclusive | TbPYK inh inconclusive | TbPYK ADP-Glo 31.6µM
CCOc1ccc(NC(=O)CN2C(C(=O)OC)=C(c3ccccc3)c3cc(Cl)ccc3S2(=O)=O)cc1	none (no result: Tb PFK block, PLK1 PBD inh)
O=S(=O)(Nc1cc(Sc2cccc3cccnc23)c(O)c2ccccc12)c1ccc(F)cc1	VDR inhibitor 22µM, PLK1 PBD inh 1.5µM | TbPYK inh 1.4µM | TbPYK ADP-Glo 2.2µM
CC(C)C(C)NC(=O)CSc1ccc(S(=O)(=O)N2CCOCC2)cn1 (centres undefined)	none
CCc1ccc(S(=O)(=O)/N=C2\C=CC(=O)c3ccccc32)cc1	none (no result: BRCA1 expr up, VDR inhibitor, PLK1 PBD inh)
CC1(C)Cc2c(cnn2-c2ccc(F)cc2)C(NC(=O)c2ccco2)C1 (centres undefined)	none
CCc1nnc(NC(=O)c2ccc(S(=O)(=O)N(CC(C)C)CC(C)C)cc2)o1	none
O=C(CSc1ccc(-c2ccco2)nn1)c1ccc(F)cc1	VDR inhibitor inconclusive, PLK1 PBD inh inconclusive | TbPYK inh 25µM | TbPYK ADP-Glo 32µM
O=C(CSc1cn[nH]n1)Nc1cccc(C(=O)O)c1	VDR inhibitor 44.7µM, PLK1 PBD inh 4.23µM | TbPYK inh 14.1µM | TbPYK ADP-Glo 35.5µM
Cc1ccc(-c2nn(Cc3ccccc3)cc2/C=C/C(=O)O)cc1	none
COc1cc(/C=C2\C(=O)ON=C2c2ccccc2)cc(OC)c1OC	VDR inhibitor 28.2µM, PLK1 PBD inh 7.52µM | TbPYK inh inconclusive | TbPYK ADP-Glo inconclusive
CCCC[C@@H]1C=C(C(=O)O)[C@H](c2ccc(C)cc2)N1S(=O)(=O)c1ccc(C)cc1	none
COc1ccc(OCC(=O)Nn2c(-c3ccc(OC)cc3)nc3ccccc3c2=O)cc1	none
CC1(C)Cc2c(C#N)c(SCC(=O)c3ccccc3)nc(N3CCOCC3)c2CO1	VDR inhibitor inconclusive | TbPYK inh 10µM | TbPYK ADP-Glo 11µM
Cc1ccc(NC(=O)Cn2c(SCc3ccc(F)cc3)nc3cccnc32)cc1F	none (no result: BRCA1 expr up, Tb PFK block, PLK1 PBD inh)
O=C(CCN1CCN(S(=O)(=O)c2ccc(Cl)cc2)CC1)Nc1ccccc1F	none
Nc1c(C(=O)Nc2ccc(Cl)cc2)sc2nc(N3CCOCC3)c3c(c12)CCCC3	PLK1 PBD inh inconclusive | TbPYK inh inconclusive | TbPYK ADP-Glo inconclusive
